About 2,400 (0.67%) of roughly 360,000 compounds were called active. The sample holds actives, similar compounds and a random draw of the others, so the mix is not that of the screen. A number with no mark means an inactive call.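 Rule for the calls: active = compounds whose normalised, plate-corrected inhibition of enzyme fluorescence in the single-dose primary screen is 50% or more; inactive = the rest.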

In general, inhibition refers to the relative decrease from the control value, in per cent.

The experiment deals with Fatty acid synthase (Homo sapiens) (UniProt P49327). Nature of the experiment: FAS thioesterase domain inhibitors, primary screen, biochemical, fluorescence intensity, uHTS (AID 602261).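 Note: 0% = DMSO with enzyme and 100% = substrate without enzyme.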 The note with it: recombinant FAS-TE, OMFH fluorogenic substrate, fluorescence endpoint; at 15 µM; stronger effect = higher value.
Sequence of Fatty acid synthase (Homo sapiens) (P49327 whole entry, looked up, the tested form may be a part): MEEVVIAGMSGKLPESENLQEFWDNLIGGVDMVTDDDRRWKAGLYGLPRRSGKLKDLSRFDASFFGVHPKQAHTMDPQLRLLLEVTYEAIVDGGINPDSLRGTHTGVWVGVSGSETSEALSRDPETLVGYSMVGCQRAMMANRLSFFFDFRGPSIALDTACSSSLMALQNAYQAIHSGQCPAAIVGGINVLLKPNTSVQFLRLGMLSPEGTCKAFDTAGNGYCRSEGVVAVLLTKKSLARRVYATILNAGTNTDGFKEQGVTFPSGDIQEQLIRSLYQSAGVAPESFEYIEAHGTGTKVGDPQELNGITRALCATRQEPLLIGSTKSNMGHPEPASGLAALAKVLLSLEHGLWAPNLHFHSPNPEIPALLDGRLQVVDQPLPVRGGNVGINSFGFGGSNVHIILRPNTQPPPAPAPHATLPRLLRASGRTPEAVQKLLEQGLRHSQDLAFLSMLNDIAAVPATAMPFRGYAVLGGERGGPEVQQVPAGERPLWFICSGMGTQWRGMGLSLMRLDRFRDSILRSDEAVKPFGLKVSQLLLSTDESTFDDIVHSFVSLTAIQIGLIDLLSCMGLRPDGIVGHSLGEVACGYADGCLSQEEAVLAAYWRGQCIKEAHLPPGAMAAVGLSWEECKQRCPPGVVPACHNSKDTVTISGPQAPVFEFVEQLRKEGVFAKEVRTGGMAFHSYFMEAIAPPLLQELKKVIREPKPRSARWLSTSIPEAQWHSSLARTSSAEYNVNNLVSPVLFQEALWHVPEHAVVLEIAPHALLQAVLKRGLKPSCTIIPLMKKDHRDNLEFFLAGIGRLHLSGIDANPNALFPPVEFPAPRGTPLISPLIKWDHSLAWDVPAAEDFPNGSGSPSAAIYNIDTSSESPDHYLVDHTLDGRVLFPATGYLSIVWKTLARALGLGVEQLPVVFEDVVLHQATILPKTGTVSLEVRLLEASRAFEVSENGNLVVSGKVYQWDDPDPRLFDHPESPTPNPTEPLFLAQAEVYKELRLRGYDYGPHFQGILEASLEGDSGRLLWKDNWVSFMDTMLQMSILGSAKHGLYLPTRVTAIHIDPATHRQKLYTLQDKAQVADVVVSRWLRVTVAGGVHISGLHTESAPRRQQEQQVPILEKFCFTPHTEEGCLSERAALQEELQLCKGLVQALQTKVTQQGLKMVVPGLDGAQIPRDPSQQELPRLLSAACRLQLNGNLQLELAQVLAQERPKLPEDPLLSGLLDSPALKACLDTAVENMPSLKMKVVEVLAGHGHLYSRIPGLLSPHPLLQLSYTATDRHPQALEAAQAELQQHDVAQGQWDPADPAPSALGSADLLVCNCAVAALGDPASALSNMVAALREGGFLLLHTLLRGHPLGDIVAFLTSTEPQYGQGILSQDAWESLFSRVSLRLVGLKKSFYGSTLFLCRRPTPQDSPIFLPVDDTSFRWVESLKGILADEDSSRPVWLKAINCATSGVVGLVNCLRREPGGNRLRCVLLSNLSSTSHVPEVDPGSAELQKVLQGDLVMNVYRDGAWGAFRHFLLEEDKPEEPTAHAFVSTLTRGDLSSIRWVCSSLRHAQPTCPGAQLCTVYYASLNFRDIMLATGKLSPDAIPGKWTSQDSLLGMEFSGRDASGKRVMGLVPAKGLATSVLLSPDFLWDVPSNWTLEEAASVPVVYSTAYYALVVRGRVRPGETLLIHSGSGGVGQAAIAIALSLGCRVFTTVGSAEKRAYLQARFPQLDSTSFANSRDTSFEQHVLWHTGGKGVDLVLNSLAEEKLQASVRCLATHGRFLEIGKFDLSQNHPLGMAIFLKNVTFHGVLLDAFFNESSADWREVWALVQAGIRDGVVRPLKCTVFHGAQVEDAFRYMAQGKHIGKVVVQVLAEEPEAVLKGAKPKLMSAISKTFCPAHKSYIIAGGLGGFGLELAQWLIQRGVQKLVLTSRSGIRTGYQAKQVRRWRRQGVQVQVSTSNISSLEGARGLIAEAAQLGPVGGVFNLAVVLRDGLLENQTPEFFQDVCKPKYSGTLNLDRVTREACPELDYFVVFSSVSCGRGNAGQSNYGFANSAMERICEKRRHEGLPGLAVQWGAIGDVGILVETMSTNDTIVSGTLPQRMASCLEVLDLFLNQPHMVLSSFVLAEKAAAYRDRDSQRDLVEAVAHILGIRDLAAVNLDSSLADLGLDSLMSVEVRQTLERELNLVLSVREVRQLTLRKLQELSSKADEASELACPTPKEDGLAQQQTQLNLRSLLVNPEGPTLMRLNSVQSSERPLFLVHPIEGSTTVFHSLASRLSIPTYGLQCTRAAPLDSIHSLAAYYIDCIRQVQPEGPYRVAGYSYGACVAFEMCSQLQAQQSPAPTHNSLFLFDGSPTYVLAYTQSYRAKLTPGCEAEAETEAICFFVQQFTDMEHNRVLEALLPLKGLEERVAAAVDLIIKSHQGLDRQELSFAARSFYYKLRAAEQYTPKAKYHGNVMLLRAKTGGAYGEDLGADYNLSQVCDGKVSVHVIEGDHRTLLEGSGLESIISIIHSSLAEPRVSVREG
`CC[C@]12c3[nH]c4ccc(Cl)cc4c3CCN1C(=O)[C@@H](CC(=O)NCCN1CCOCC1)C[C@@H]2C(=O)N1CCN(C(=O)C2CC2)CC1`: the inhibition is -7.3%. Consider `O=C(CCCl)Nc1ccc(S(=O)(=O)NCc2ccco2)cc1`, for which the inhibition is -1.3%. For the compound `COc1cc(/C=C/c2ccc(/C=C/c3cc(OC)c(OC)c(OC)c3)cc2)cc(OC)c1OC`, the inhibition was 8.2%. Turning to `Cc1ccc(Oc2cc(NC(=O)CCCn3nc(C)c([N+](=O)[O-])c3C)cc([N+](=O)[O-])c2)cc1`, the inhibition was 30.9%. Then `CCCCN(CC(=O)Nc1cccc(S(=O)(=O)N2CCCC2)c1)Cc1nc2ccccc2c(=O)[nH]1`, with 8.2%; and `Nc1cc(OC(=O)c2ccccc2Br)nn1S(=O)(=O)c1ccccc1`, with 5.4%. Then `O=C(CN1CCCCC1)N1c2ccccc2Sc2ccc(C(F)(F)F)cc21`, with 11.9%. Then `Cc1cccc(-n2c(SCC(=O)Nc3cccc(S(=O)(=O)NC4=NCCCCC4)c3)nc3ccccc3c2=O)c1C`, with 71.3% (active); and `O=[N+]([O-])c1ccc(NS(=O)(=O)c2ccccc2)c(Cl)c1`, with -7%. On to `COc1c(C)cc(C(O)c2ncc(-c3cccc(C(F)(F)F)c3)[nH]2)cc1C` (stereo not given), for which the inhibition was 7.9%. `CC(=O)Nc1ccc(N2C(=O)C3C4CC(=O)C(c5ccccc54)C3C2=O)cc1` (stereo not given): the inhibition was -10%. Take `CC1(c2cccc(N)c2)OCCO1`: the inhibition is -9.3%. For `O=C(NCc1ccco1)/C(=C\c1cccc([N+](=O)[O-])c1)NC(=O)c1ccco1`, the inhibition is 51.4% (active). Then `CCOC(=O)C1=CC[C@@H](c2ccccc2)N(S(=O)(=O)c2ccc(C)cc2)[C@H]1c1ccc(CC)cc1`, with 31.8%. Then `CCc1ccc([C@@H]2CC(=O)[C@@H]3CN(S(=O)(=O)c4ccc(C)cc4)[C@H](c4ccc(Cl)cc4)C[C@@H]3N2S(=O)(=O)c2ccc(C)cc2)cc1`, with 12.7%; and `CCN1CCCC1CNC(=O)c1ccc2c(c1)NC(=O)/C(=C\c1ccccc1F)S2` (stereo not given), with -6.6%; and `COc1ccc(CNC(=O)C[C@H]2C[C@H](C(=O)N3CCOCC3)[C@@]3(CCC4CCCC4)c4[nH]c5ccc(Cl)cc5c4CCN3C2=O)cc1OC`, with 89% (active).

For `COC(=O)c1c(NC(=O)CN2CCN(S(=O)(=O)c3ccccc3[N+](=O)[O-])CC2)sc2c1CCC(C)C2` (stereo not given), the inhibition is 38.1%. For `COc1ccc(CN2CCCC(C(=O)c3ccc(Cl)cc3)C2)cc1Cn1cncn1` (stereo not given), the inhibition was -9.9%. `COC(=O)[C@]1(CC(C)C)N[C@H](c2ccc(SC3CCCCC3)cc2)[C@@H]2C(=O)N(C)C(=O)[C@@H]21`: the inhibition is 22.5%. In the case of `CCCc1cc(-c2nc(-c3ccc(C)cc3)cs2)ccn1`, the inhibition is 56.3% (active). Then `COc1cccc(C2CC(c3ccccc3)=NN2S(=O)(=O)c2ccccc2)c1OC` (stereo not given), with 20%. Take `CCOC(=O)c1ccc(NC(=O)c2nc[nH]c2C(=O)N[C@@H](CCCCNC(=O)OC(C)(C)C)C(=O)OC(C)(C)C)cc1`: the inhibition was 85.2% (active). Regarding `Cc1ccc(C(=O)N/C(=C\c2cn(S(=O)(=O)N(C)C)c3ccccc23)C(=O)N2CCCC2)cc1`, the inhibition was 86.5% (active). As for `CCN1C(=O)[C@H]2[C@@H](c3ccc(-c4ccc(OC)cc4)cc3)N[C@@](Cc3ccccc3)(C(=O)OC)[C@H]2C1=O`, the inhibition was 39.2%. The figure for `CC(OC(=O)CNC(=O)c1cccc(F)c1)C(=O)NC1CCCCC1C` (stereo not given) is -5.6%; for `CC(=O)c1nn(-c2cccc(Br)c2)cc1C(=O)c1cccc2ccccc12` it is 27.7%. `Cc1ccc(Cl)c(OCC(=O)NN2CCN(C)CC2)c1`: the inhibition is -5.7%. The figure for `CC(C)=CCc1ccc(O)c(=O)cc1C(C)C` is -0.3%; for `O=C(Nc1ccccc1)c1nnsc1S(=O)(=O)c1ccc(Cl)cc1` it is 69.7% (active); for `O=S(=O)(NCCCCCCNS(=O)(=O)c1c(F)cccc1F)c1ccc2c(c1)OCCO2` it is 3.8%. As to `Cc1ccc(NC(=O)[C@H](Cc2ccccc2)NC(=O)CC[C@H]2O[C@@H](n3ccc(=O)[nH]c3=O)[C@H](O)[C@@H]2O)cc1C`, the inhibition was -9.9%. Then `O=C(Cc1ccccc1)NNS(=O)(=O)c1ccc([N+](=O)[O-])cc1`, with 11.1%. The figure for `O=C(c1ccco1)N1CCN=C1SCc1cccc(Cl)c1` is 5.3%. Then `O=C(CC(O)(C(F)(F)F)C(F)(F)F)Nc1ccc(Cl)c(Cl)c1`, with 22.2%; and `O=c1ccc2c(-c3ccccc3S(=O)(=O)O)c3ccc(O)c(O)c3oc-2c1O`, with 54.8% (active); and `CCCc1nc2scc(-c3ccc(C)cc3)c2c(=O)n1N`, with -1.6%.

On to `O=C(COC(=O)Cc1ccc([N+](=O)[O-])cc1)NC1CCCCCC1`, for which the inhibition is 22.7%. Then `CC12C(=O)N(c3ccccc3)C(=O)C1C(c1ccccc1)N1CCCN12` (stereo not given), with -2.7%.

On to `O=C(c1ccc(Oc2ccc(Cl)cc2)c([N+](=O)[O-])c1)N1CCCC1`, for which the inhibition was -19.7%. The figure for `CC(NC(=O)C1CCC(CNc2c(N3CCOCC3)c(=O)c2=O)CC1)c1ccccc1` (stereo not given) is 3.6%. The figure for `O=C(O)c1ccccc1-c1ccccc1C(=O)Nc1ccccc1Br` is -0.4%; for `O=C(CCl)N(Cc1cccc([N+](=O)[O-])c1)c1cccc(Cl)c1` it is 15.2%.

On to `COc1ccc(-c2nnc(SC(=O)N3c4ccccc4Sc4ccccc43)o2)cc1`, for which the inhibition is 51.9% (active). The figure for `CC1CCN(S(=O)(=O)c2ccc(NC(=O)C3CC(=O)N(c4ccccc4)C3)cc2)CC1` (stereo not given) is 4.6%. With `CN(C)C(=O)CCc1ccc2c3c([nH]c2c1)[C@]1(CCC2CCCC2)[C@@H](C(=O)N2CCOCC2)C[C@H](CC(=O)NCc2ccco2)C(=O)N1CC3`, the inhibition is 21.1%. Turning to `Cc1noc(C)c1C(=O)NC(C)c1ccc2c(c1)OCO2` (stereo not given), the inhibition is -5.5%.

For the compound `O=C(NCCNc1ccc([N+](=O)[O-])cc1)c1cccc2c(Br)cccc12`, the inhibition is 37.6%.

For `Cc1cc(C(F)F)nn1CC(=O)NC1CCCCCC1`, the inhibition was -5.3%. `CC1CCCCN1C(=O)CCS(=O)(=O)Cc1ccccc1` (stereo not given): the inhibition is -4.6%. Consider `COC(=O)[C@@H]1CC(O)CN1C(=O)C12CC3CC(CC(C3)C1)C2` (stereo not given in full), for which the inhibition is -6.7%. Then `Cc1cc(C)c(C2C3=C(Nc4c2c(C)nn4-c2ccccn2)c2ccccc2C3=O)c(C)c1` (stereo not given), with 68.9% (active). Then `CCc1ccc(NC(=O)N2CCc3ccccc3C2)cc1`, with 4.2%; and `CCN(CCCNC(=O)CSc1cc(=O)n(C)c2cc(Cl)ccc12)Cc1ccccc1`, with 1.5%; and `Cc1cccc(NC(=O)CSc2nc3c(c(=O)[nH]2)CCC3)c1C`, with -9.1%.

Take `Cc1ccc(S(=O)(=O)c2nnn3c2nc(N2CCN(c4ccccn4)CC2)c2ccccc23)cc1`: the inhibition is 65.9% (active). In the case of `C[C@H](NC(=O)c1nc[nH]c1C(=O)N[C@@H](C)C(=O)OC(C)(C)C)C(=O)OC(C)(C)C`, the inhibition is -7%. `CCCCCOC(=O)c1ccc(N2C(=O)C3C4C=CC(C4)C3C2=O)cc1` (stereo not given): the inhibition was 83.5% (active).

Turning to `O=C(NCCO)c1cccc(-c2cccc3nccn23)c1`, the inhibition is -6.3%. The figure for `O=C(c1[nH]ncc1-c1ccc(Cl)cc1)C1CO1` (stereo not given) is -22%; for `O=C(NCC(O)c1ccc([N+](=O)[O-])cc1)C1CCCCC1` (stereo not given) it is -3.9%; for `O=C(NCc1ccco1)/C(=C/c1ccco1)NC(=O)c1ccccc1` it is -4.1%.

Regarding `COc1ccc(NC(=O)/C(Cl)=C(/Cl)S(=O)Cc2ccc(C)cc2)cn1` (stereo not given), the inhibition is 53.3% (active). On to `CCOC(=O)c1cc(-c2ccc(F)cc2)n(CC(=O)NCc2ccccn2)c1C`, for which the inhibition was -7.6%. Regarding `CCCn1c(N)c(C(=O)CSc2nc3ccccc3c(=O)n2-c2ccc(OC)cc2)c(=O)[nH]c1=O`, the inhibition is -0.6%. In the case of `Cc1cccc(CN2CCC(CNC(=O)Nc3ccc(F)c(Cl)c3)CC2)c1`, the inhibition is 2.9%. With `O=S(=O)(c1ccc(Cl)cc1)c1nc(-c2ccco2)oc1N1CCCCC1`, the inhibition was 17.9%.

For the compound `COc1ccccc1C(=O)NC(CCSC)C(=O)NNC(=O)c1ccccc1C` (stereo not given), the inhibition is -1.2%. Then `C[n+]1cc(-c2ccccc2)oc1-c1ccccc1`, with -4.9%; and `COc1ccc(C2CC(c3ccccc3)=NN2C(=O)CSc2nccc(=O)[nH]2)cc1` (stereo not given), with -5.6%. As for `CC1(C)O[C@@H]2[C@H](O1)[C@@H](COS(=O)(=O)O)O[C@H]2n1ccc(=O)[nH]c1=O`, the inhibition was -13.4%.

With `CC1(C(=O)NS(=O)(=O)c2ccc(C#N)cc2)CCN1C(=O)c1ccc(C2CCCCC2)cc1` (stereo not given), the inhibition was 62.6% (active). The figure for `CC(C)Oc1ccc(CN2CCC2(C)C(=O)NCc2ccc(C(F)(F)F)cc2)cc1` (stereo not given) is 34.4%; for `N[C@@H](Cc1ccccc1)C(=O)N1CCC(C(=O)NCC(=O)Nc2ccc(F)cc2)CC1` it is -6.7%; for `O=C(Cc1ccc([N+](=O)[O-])cc1)NCCc1ccc2c(c1)OCO2` it is 18.8%. The figure for `COc1cccc(-c2noc(C3CCCN(C(=O)c4ccc(F)cc4)C3)n2)c1` (stereo not given) is -3.3%; for `COc1ccc(C2CC(=O)n3c(nc4ccccc43)S2)cc1OC` (stereo not given) it is -161%.

Regarding `O=C(NCCCCc1ccccc1)C1CC(c2ccc([N+](=O)[O-])cc2)=NO1` (stereo not given), the inhibition was 54.2% (active). Then `Cn1c(=O)n(C)c2cc(NS(=O)(=O)c3ccc(F)cc3)ccc21`, with -7.3%; and `O=C(O)c1ccc(COc2c(F)c(F)cc(F)c2F)o1`, with -6.9%. The figure for `CN1CCN(Cc2nc3c(c(=O)n(C)c(=O)n3C)n2Cc2cccc3ccccc23)CC1` is 17.2%; for `O=S1(=O)CC(N2CCC(Cc3ccccc3)CC2)CN1Cc1ccccc1` (stereo not given) it is 6.6%.

As for `CCCCN1C(=O)CCC(C(=O)O)C1c1ccc(OC)cc1` (stereo not given), the inhibition was -7.9%. The figure for `O=C(Nc1ccnn1C1CCN(C/C=C/c2ccc(F)cc2)CC1)C1CCCC1` is -0.7%. In the case of `O=C(Nc1cccc(Cl)c1)c1cc([N+](=O)[O-])ccc1N1CCN(CCO)CC1`, the inhibition was 68.1% (active).

For the origin of these results see PubChem BioAssay AID602261 (Sanford-Burnham Center for Chemical Genomics, 2012).
